Test results taken from PubChem BioAssay (Tox21).
Values joined by “and” are separate entries in the source; they are usually repeats but may differ in a detail not shown here. Equal values may be shown once. Records with an inconclusive call do not appear. Where a structure was tested more than once in an assay, its records may differ in their call. Active and inactive are the calls of the source. Calls follow the shape of the dose curve; as a rule, active = well fitted curve in the direction sought with a large enough effect in the repeat runs; inconclusive = weak or mixed curves; inactive = no such curve, though single readings can be large; an effect the other way counts as inactive or inconclusive.

How the values were obtained:
[1] = target: Cytochrome P450 2C19 (Homo sapiens) (UniProt P33261); assay: Cytochrome P450 Family 2 Subfamily C Member 19 (CYP2C19) small molecule antagonists: luciferase reporter qHTS assay (AID 1671197); also: nearly all actives have a fitted effect of over 65% in size
Sequence of Cytochrome P450 2C19 (Homo sapiens) (P33261 whole entry, looked up): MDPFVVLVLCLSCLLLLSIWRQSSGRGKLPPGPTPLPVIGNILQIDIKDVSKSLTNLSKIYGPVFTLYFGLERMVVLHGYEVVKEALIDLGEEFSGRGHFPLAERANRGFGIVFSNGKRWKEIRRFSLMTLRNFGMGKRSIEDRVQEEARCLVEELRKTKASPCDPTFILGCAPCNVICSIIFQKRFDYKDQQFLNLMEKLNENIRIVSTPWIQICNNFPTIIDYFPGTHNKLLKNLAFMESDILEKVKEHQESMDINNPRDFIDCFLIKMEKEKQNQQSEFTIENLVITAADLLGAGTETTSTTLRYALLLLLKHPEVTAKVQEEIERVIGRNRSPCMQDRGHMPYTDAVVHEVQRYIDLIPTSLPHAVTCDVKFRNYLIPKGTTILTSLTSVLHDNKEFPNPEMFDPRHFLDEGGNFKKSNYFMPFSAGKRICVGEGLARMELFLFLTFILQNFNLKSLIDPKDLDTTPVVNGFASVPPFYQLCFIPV
Outline: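 P450-Glo CYP2C19 screening system; proluciferin substrate; DMSO compound stocks; 10 min RT preincubation; NADPH regeneration, 1 h at 37C; luciferin detection reagent, 20 min RT; luminescence as RLU.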

[2] = target: Cytochrome P450 2C9 (Homo sapiens) (UniProt P11712); assay: Cytochrome P450 Family 2 Subfamily C Member 9 (CYP2C9) small molecule antagonists: luciferase reporter qHTS assay (AID 1671198); also: nearly all actives have a fitted effect of over 50% in size
Sequence of Cytochrome P450 2C9 (Homo sapiens) (P11712 whole entry, looked up): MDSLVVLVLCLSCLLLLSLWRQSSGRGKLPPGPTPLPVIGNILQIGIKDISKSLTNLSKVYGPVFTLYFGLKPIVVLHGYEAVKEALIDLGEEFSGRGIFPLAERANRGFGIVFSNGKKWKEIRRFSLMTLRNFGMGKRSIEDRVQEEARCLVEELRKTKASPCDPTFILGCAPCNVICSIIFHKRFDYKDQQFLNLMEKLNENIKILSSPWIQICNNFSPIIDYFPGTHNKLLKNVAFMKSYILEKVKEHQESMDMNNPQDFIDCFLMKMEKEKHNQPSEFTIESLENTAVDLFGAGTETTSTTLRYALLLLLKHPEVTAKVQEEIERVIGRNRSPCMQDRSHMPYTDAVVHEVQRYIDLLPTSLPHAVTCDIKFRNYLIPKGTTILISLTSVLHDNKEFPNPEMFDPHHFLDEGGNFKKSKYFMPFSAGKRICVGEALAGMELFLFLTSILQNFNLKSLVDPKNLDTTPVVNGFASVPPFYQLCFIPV
Outline: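 CYP2C9 activity was measured with a P450-Glo proluciferin substrate. Enzyme–substrate mix was held with compound for 10 min at room temperature, then NADPH regeneration solution was added for 1 h at 37C. Luciferin product was read as luminescence.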

[3] = target: Cytochrome P450 1A2 (Homo sapiens) (UniProt P05177); assay: Cytochrome P450 Family 1 Subfamily A Member 2 (CYP1A2) small molecule antagonists: luciferase reporter qHTS assay (AID 1671199); also: nearly all actives have a fitted effect of over 50% in size
Sequence of Cytochrome P450 1A2 (Homo sapiens) (P05177 whole entry, looked up): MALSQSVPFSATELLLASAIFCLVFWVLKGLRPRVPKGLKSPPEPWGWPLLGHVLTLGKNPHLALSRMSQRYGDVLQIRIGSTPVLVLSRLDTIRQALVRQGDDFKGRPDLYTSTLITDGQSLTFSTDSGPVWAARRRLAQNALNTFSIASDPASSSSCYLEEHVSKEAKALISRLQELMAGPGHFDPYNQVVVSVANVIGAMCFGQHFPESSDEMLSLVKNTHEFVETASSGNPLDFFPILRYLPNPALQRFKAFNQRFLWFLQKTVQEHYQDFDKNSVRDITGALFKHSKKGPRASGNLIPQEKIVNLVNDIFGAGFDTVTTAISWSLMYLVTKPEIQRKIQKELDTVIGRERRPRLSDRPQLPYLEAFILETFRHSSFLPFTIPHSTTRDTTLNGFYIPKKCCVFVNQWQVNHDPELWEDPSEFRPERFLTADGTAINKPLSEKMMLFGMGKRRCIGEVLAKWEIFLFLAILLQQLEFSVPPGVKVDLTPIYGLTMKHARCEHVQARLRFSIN
Outline: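 Luminescence readout (relative luminescence units) after luciferin detection reagent, 20 min RT. Preceded by 1 h room-temperature CYP1A2 reaction with NADPH regeneration solution following 10 min compound preincubation with enzyme and proluciferin substrate. Furafylline positive control.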

[4] = target: Voltage-gated inwardly rectifying potassium channel KCNH2 (Homo sapiens) (UniProt Q12809); assay: Human Ether-a-go-go-Related Gene (hERG) channel small molecule antagonists: fluorescence cell-based qHTS assay (AID 1671200); also: nearly all actives have a fitted effect of over 50% in size
Sequence of Voltage-gated inwardly rectifying potassium channel KCNH2 (Homo sapiens) (Q12809 whole entry, looked up): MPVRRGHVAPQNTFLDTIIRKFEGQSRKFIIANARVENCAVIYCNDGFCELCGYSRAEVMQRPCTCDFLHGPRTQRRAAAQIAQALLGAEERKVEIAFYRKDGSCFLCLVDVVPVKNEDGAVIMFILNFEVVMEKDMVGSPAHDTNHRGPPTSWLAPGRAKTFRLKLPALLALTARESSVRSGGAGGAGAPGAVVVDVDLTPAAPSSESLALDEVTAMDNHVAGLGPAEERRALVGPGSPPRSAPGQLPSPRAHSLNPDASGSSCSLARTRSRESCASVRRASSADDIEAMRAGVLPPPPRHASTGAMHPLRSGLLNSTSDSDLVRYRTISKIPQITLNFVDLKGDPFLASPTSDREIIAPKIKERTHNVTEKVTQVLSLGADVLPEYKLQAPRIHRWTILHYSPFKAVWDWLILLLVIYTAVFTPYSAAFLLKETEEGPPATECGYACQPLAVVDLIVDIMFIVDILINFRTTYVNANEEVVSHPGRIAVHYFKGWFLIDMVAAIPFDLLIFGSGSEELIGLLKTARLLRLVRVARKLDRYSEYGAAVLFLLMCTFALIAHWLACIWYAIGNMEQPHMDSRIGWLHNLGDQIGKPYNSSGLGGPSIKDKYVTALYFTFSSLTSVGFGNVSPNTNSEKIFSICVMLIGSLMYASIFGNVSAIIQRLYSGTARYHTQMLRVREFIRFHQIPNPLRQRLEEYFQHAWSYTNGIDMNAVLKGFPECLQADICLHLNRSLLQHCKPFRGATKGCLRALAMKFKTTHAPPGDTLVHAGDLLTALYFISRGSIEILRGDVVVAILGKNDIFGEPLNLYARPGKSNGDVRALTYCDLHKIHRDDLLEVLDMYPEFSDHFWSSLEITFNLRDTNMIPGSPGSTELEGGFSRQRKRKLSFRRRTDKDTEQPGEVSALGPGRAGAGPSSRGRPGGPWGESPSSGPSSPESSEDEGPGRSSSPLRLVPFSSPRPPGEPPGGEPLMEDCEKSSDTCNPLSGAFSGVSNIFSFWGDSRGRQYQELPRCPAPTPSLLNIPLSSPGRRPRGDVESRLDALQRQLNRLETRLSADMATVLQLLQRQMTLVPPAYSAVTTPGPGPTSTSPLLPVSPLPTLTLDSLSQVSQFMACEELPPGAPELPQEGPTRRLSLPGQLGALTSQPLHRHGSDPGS
Outline: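 Kinetic two-minute fluorescence traces, sampled at 1 s, were collected following thallium stimulus of U2OS cells (1000 per well) that had been cultured overnight at 37 C and loaded with FluxOR II.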

[5] = target: Cytochrome P450 3A4 (Homo sapiens) (UniProt P08684); assay: Cytochrome P450 Family 3 Subfamily A Member 4 (CYP3A4) small molecule antagonists: luciferase reporter qHTS assay (AID 1671201); also: nearly all actives have a fitted effect of over 50% in size
Sequence of Cytochrome P450 3A4 (Homo sapiens) (P08684 whole entry, looked up): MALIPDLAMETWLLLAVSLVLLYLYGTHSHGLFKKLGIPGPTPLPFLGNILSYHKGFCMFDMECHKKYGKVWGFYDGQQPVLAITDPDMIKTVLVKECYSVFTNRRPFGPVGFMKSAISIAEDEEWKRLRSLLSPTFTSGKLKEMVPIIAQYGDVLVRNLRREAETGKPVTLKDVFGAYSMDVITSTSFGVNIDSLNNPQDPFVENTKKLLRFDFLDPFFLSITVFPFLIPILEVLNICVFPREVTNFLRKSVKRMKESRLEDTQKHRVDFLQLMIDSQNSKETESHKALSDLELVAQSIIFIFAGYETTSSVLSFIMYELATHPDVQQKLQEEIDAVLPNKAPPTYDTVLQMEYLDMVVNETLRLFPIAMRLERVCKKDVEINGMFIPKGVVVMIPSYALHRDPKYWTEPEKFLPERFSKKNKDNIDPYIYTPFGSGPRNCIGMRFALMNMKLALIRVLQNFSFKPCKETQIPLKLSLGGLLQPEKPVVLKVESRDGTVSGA
Outline: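 Proluciferin-to-luciferin conversion by CYP3A4, NADPH-regenerated, 1 h RT; luminescence read as RLU. Ketoconazole as control.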

Measured: Potency
Potency is read from the fitted curve at half-maximal effect.

CCCCC/C=C\C/C=C\CCCCCCCC(=O)O
inactive: [3] | [4]
active: [2] 35 µM and 31.7 µM | [5] 39.9 µM
22.1 µM (active) and inactive: [1]

CCN(CCN)c1cccc(C)c1
active: [1] 7.17 µM and 35.6 µM | [2] 40.3 µM and 56.4 µM | [3] 11.4 µM and 20 µM | [4] 24.5 µM | [5] 12.7 µM and 35.6 µM

CCCCCCOC(=O)C(C)CC (stereo not given)
inactive: [1] | [2] | [3] | [4] | [5]

CC[C@H](C)COC(=O)/C=C/c1ccc(N=Cc2ccc(OC)cc2)cc1
active: [1] 0.893 µM | [2] 5.63 µM | [3] 5.63 µM | [4] 43.6 µM | [5] 5.63 µM

CC(=O)OCC=C(C)C
inactive: [1] | [2] | [3] | [4] | [5]

COc1cc(/C=C/c2ccccc2)oc(=O)c1
inactive: [4]
active: [1] 10.4 µM | [2] 32.8 µM | [3] 2.93 µM | [5] 26.1 µM

Nc1ccc(NCCO)c([N+](=O)[O-])c1
inactive: [4]
active: [1] 79.6 µM | [2] 35.6 µM | [3] 31.7 µM | [5] 25.2 µM

CC1(C)CCC[C@]2(C)[C@H]3CC(=O)O[C@]3(C)CC[C@@H]12
active: [1] 39.9 µM | [2] 39.9 µM | [3] 44.8 µM | [4] 38.9 µM | [5] 31.7 µM

Clc1nnc(Cl)c2ccccc12
inactive: [1] | [2] | [4] | [5]
active: [3] 11.2 µM
